The values below come from PubChem BioAssay (NCI).

Holding throughout (assay): NCI-60 one-dose screen, 48 h (100 = growth as untreated, 0 = no growth, -100 = all killed)
What all share (conditions): 10 µM unless noted

Experiment [1] concerns SK-MEL-2 melanoma.
For experiment [2], the system named is EKVX NSCLC.
The subject of experiment [3] is SN12C renal.
Experiment [4] has as its system UO-31 renal.
The test system of experiment [5] is TK-10 renal.
Experiment [6] concerns ACHN renal.
For experiment [7], the system named is CAKI-1 renal.
In experiment [8] the test system is A498 renal.
The test system of experiment [9] is CCRF-CEM leukemia.
The subject of experiment [10] is MOLT-4 leukemia.
Experiment [11] relates to SR leukemia.
The test system of experiment [12] is RPMI-8226 leukemia.
Experiment [13] has as its system OVCAR-8 ovarian.
In experiment [14] the test system is OVCAR-5 ovarian.
The subject of experiment [15] is OVCAR-4 ovarian.
Experiment [16] relates to SK-OV-3 ovarian.
In experiment [17] the test system is IGROV1 ovarian.
The subject of experiment [18] is OVCAR-3 ovarian.
The test system of experiment [19] is HS 578T breast.
Experiment [20] relates to NCI/ADR-RES ovarian.

This is part of a sample that, as a whole, favours compounds with a hit. Of some 83,000 tested, about 20% had one in any assay.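 A percent growth of 40 corresponds to 60% growth inhibition; 0 means no net growth; -100 means all cells died. Active threshold: below 10.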 Unmarked numbers belong to inactive results. Calls of active or inactive are those of the source.

With `O=C1c2ccccc2C(=O)c2cc(Cn3cc[n+](Cc4ccc5ccccc5c4)c3)ccc21`, the growth in experiment [1] was 89.1%; in experiment [2] it was 70.9%; in experiment [3], 74.4%; in experiment [4], 82.5%; in experiment [5] it was 107%; in [6] it was 108%. The growth in experiment [7] is 96.5%; in experiment [8] it was 98.3%; in experiment [9] it was 71%; in experiment [10], 79.1%; in experiment [11] it was 73.7%; in [12] it was 17.2%. Moreover, the growth in experiment [13] is 89.5%; in experiment [14] it was 84.6%; in [15], 58.7%; in experiment [16], 105%; in [17], 29.6%; in [18], 40.8%. The figures for the growth in experiment [19] and in [20] were 92.6% and 104%, respectively.
With `N#Cc1c(Oc2ccc([N+](=O)[O-])cc2)nc2sc3cc(Cl)ccc3n2c1=N`, the growth in [1] was 84.5%; in experiment [2], 84%; in experiment [3] it was 91%; in experiment [4] it was 72.5%; in experiment [5] it was 49.9%; in [6] it was 100%. The growth in experiment [7] is 111%; in experiment [8] it was 100%; in [9], 96.5%; in experiment [10], 77.3%; in experiment [11] it was 92.2%; in experiment [12], 83.6%. In addition, the growth in experiment [13] is 63.4%; in experiment [14] it was 120%; in experiment [15], 53.1%; in experiment [16], 67.1%; in experiment [17], 77.7%; in experiment [18] it was 107%. The growth in experiment [19] was 41.8%; in experiment [20] it was 86%.
With `Cc1c(C(=O)O)nnn1-c1nccs1`, the growth in [1] is 94.1%; in experiment [2], 92.9%; in [3] it was 101%; in experiment [4], 91%; in [5], 101%; in [6] it was 99.9%. In addition, the growth in experiment [7] is 94.3%; in [8], 86.4%; in experiment [9], 93.3%; in [10] it was 103%; in [11], 101%; in experiment [12], 93%. Further, the growth in [13] is 91.6%; in experiment [14], 104%; in experiment [15], 96.7%; in experiment [16] it was 90.8%; in [17], 104%; in experiment [18], 106%. In addition, the growth was 86.9% in experiment [19] and 103% in [20].
For the molecule `CN=C1C=CC(=C(c2ccc(N(C)C)cc2)c2ccc(N(C)C)cc2)C=C1`, the growth in experiment [1] is -52.4% (active); in [2], 3.72% (active); in [3] it was -32.1% (active); in experiment [4], -14.2% (active); in experiment [5] it was -53% (active); in [6] it was -53.4% (active). The growth was 9.65% (active) in experiment [7]; -27.4% (active) in experiment [8]; 3.67% (active) in experiment [9]; 3.36% (active) in experiment [10]; -10.9% (active) in [11]; 0.425% (active) in [12]. Moreover, the growth in [13] is -38.5% (active); in [14], 17.4%; in experiment [15] it was 7.52% (active); in experiment [16] it was -15.6% (active); in experiment [17] it was -12.7% (active); in experiment [18], -42.2% (active). For the same molecule, the growth was 32.6% in experiment [19] and 10.9% in experiment [20].
For the molecule `N#Cc1c(N)n2c(nc1=Nc1ccc(Cl)cc1)sc1cc(Cl)ccc12`, the growth was 69.8% in experiment [1]; 62.3% in experiment [2]; 88.4% in experiment [3]; 61.3% in experiment [4]; 108% in experiment [5]; 91.3% in experiment [6]. Also, the growth in experiment [7] is 75.5%; in [8], 91.1%; in experiment [9], 92%; in [10], 27.8%; in experiment [11], 22.6%; in experiment [12], 87.2%. In addition, the growth in [13] was 64.9%; in experiment [14] it was 105%; in experiment [15], 63.1%; in experiment [16], 77.2%; in [17], 95.9%; in [18] it was 98.1%. The growth was 33.3% in experiment [19] and 73.1% in experiment [20].
As to `Cc1ccc(C)c2c1C(=O)OC2=O`, the growth is 84.6% in experiment [1]; 105% in experiment [2]; 97.9% in [3]; 79.1% in experiment [4]; 102% in experiment [5]; 98.8% in experiment [6]. Also, the growth in experiment [7] is 99.4%; in [8], 101%; in experiment [9], 102%; in experiment [10] it was 3.4% (active); in experiment [11] it was 10.4%; in experiment [12] it was 109%. The growth in experiment [13] was 106%; in experiment [14], 90.6%; in experiment [15], 109%; in [16], 95.2%; in [17], 92%; in experiment [18] it was 115%. The values for the growth in experiment [19] and in [20] were 114% and 98.1%, respectively.
For `Cc1nc(Nc2ccc(NC(=S)Nc3ccccc3)cc2)nc2nc(Nc3ccc(S(=O)(=O)O)cc3)[nH]c(=O)c12`, the growth was 104% in experiment [1]; 111% in experiment [2]; 109% in [3]; 78.9% in experiment [4]; 125% in experiment [5]; 128% in experiment [6]. Further, the growth was 82.5% in [7]; 158% in experiment [8]; 84.5% in experiment [9]; 89.7% in experiment [10]; 47.5% in [11]; 79.2% in experiment [12]. In addition, the growth was 49.8% in experiment [13]; 103% in experiment [14]; 113% in experiment [15]; 98.3% in [16]; 72% in experiment [17]; 139% in [18]. For the same molecule, the growth was 111% in experiment [19] and 106% in experiment [20].
As to `CCN(CC)CC(O)CNc1c2ccc(Cl)cc2nc2ccc(OC)cc12` (centres undefined), the growth is -63.4% (active) in [1]; 7.93% (active) in experiment [2]; 4.08% (active) in [3]; -19.3% (active) in experiment [4]; -21.8% (active) in [5]; 12.1% in experiment [6]. Moreover, the growth in experiment [7] was -63.6% (active); in [8], 43.6%; in [9], 0.913% (active); in experiment [10], 4.43% (active); in experiment [11], 0.563% (active); in experiment [12] it was -30.9% (active). In addition, the growth in [13] was -40.3% (active); in experiment [14], -25.3% (active); in experiment [15], -4.45% (active); in experiment [17] it was -24.9% (active); in experiment [18], -23.9% (active); in experiment [19] it was 38.3%. In [20], the growth is -24.4% (active).
